In article PMC6212790, “How bacterial xenogeneic silencer rok distinguishes foreign from self DNA in its resident genome”:
The full ranking holds about 33,000 sequences; the median of “e-score” is about -0.038, and the highest 2% start at about 0.33. The sample as a whole holds a higher share of the highest values than the screen did.

Target: T1, GST-Rok-C97-191 (Bacillus subtilis subsp. subtilis str. …, UniProt O34857 97-191)
T1 sequence: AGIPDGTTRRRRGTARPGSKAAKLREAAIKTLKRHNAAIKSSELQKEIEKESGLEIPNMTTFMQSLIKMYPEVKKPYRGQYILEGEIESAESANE
Assay: protein binding microarray; Rok is a gene silencer of Bacillus subtilis; high values mean tight binding
Conditions: protein: recombinant; tags: GST (pTH5325, pDEST15-Magic modified); dsDNA, one strand shown
In short: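 Each has a 25-mer constant primer and a 35-mer variable part from a de Bruijn sequence of order 10, covering every non-palindromic 8-mer at least 32 times (palindromic 16). Preference for each 8-mer is given as a rank-based, unitless enrichment score (E-score). Its range runs from 0.5 (most favored) to −0.5 (most disfavored).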

Point of comparison: ATAATTAA, binding signal 0.298 E-score. Against it:
- AGTCAAGG — lower, -0.145 E-score
- CATGCTCC — lower, -0.102 E-score
- AAAGGATG — lower, -0.047 E-score
- AGACAGTA — lower, 0.0933 E-score
- GAGAACGA — lower, -0.104 E-score
- CGAGCAAG — lower, -0.0658 E-score
- CTTACGGC — lower, -0.196 E-score
- CATATTGC — lower, 0.0992 E-score
- CAGGTCAA — lower, -0.108 E-score
- ATGTAGAA — higher, 0.38 E-score
- AGGTAGAA — higher, 0.433 E-score
- AGGTAGAC — lower, 0.093 E-score
- AGGTAGAG — lower, 0.118 E-score
- CTGTAGAA — lower, 0.258 E-score
- GTGTAGAA — lower, 0.293 E-score
- ACCTCTTA — lower, 0.191 E-score
- TCATAGGA — lower, 0.154 E-score
- CAGGAGCA — lower, -0.151 E-score
- CAACCTAC — lower, 0.263 E-score
- AACATCCT — lower, 0.0847 E-score
- CGCCTACG — lower, -0.0439 E-score
- CCCTTGAC — lower, -0.132 E-score
- AATAGTAC — lower, 0.293 E-score
- AATAGTAA — higher, 0.338 E-score
- AACAGTAA — lower, 0.285 E-score
- AATAGTGT — lower, 0.242 E-score
- ATTAGTAA — higher, 0.303 E-score
- CACAGTAG — lower, 0.0897 E-score
- CAAAGTAC — lower, -0.0306 E-score
- AATAGTCA — lower, 0.186 E-score
- GAAAGTAC — higher, 0.35 E-score
- GAAAGTAA — lower, 0.226 E-score
- AATAGTAT — higher, 0.332 E-score
- AACAGTAG — higher, 0.362 E-score
- AGTTGCCA — lower, 0.0801 E-score
- ATTAGGGC — lower, -0.073 E-score
- CAAGACTA — lower, 0.186 E-score
- CTGACGAA — lower, -0.0673 E-score
- GATAGCGC — lower, 0.191 E-score
- GCAAATAA — lower, 0.158 E-score
- AATGATGA — lower, 0.00727 E-score
- AATAGTAG — higher, 0.475 E-score
- AAAAGTAG — higher, 0.344 E-score
- AATAGTCG — lower, -0.0896 E-score
- CAAAGTAG — lower, 0.194 E-score
- CATAGTAG — lower, 0.195 E-score
- AAAAGTAC — lower, 0.279 E-score
- AGACCACG — lower, -0.138 E-score
- CGTGTAAC — lower, 0.0552 E-score
- CTAGGCAC — lower, -0.149 E-score
- CGGCTAAC — lower, 0.00729 E-score
- GAGTTCAC — lower, 0.0331 E-score
- AGCTCGGG — lower, -0.116 E-score
- AATATATC — higher, 0.424 E-score
- AATATTAT — lower, 0.21 E-score
- CCTATATC — lower, 0.0424 E-score
- AATATATA — higher, 0.462 E-score
- AATATATG — higher, 0.337 E-score
- ACTATATG — lower, 0.283 E-score
- AATATGTG — lower, 0.199 E-score
- AATATAAG — lower, 0.26 E-score
- AAAATATT — higher, 0.327 E-score
- AATATATT — higher, 0.417 E-score
- CGTATATC — higher, 0.316 E-score
- AATATAGA — higher, 0.309 E-score
- CAGAAACG — lower, -0.0943 E-score
- TAAGTCAA — lower, -0.0154 E-score
- ATGATCCA — lower, 0.0416 E-score
- ACCAACAT — lower, 0.157 E-score
- CCATCGGG — lower, -0.172 E-score
- GCCGGACA — lower, 0.0879 E-score
- GTTATGTA — lower, 0.292 E-score
- CCTATGTA — higher, 0.302 E-score
- ACTATGTA — higher, 0.356 E-score
- GCTATGTA — lower, 0.226 E-score
- CTTATGTA — lower, 0.0579 E-score
- ATTATGTA — higher, 0.354 E-score
- AAGGGCAG — lower, -0.195 E-score
- AACACATG — lower, 0.0194 E-score
- AAGCTGTC — lower, 0.0421 E-score
- ACCAGGAC — lower, -0.0513 E-score
- GCATGTAC — lower, 0.163 E-score
- GAATGTAC — higher, 0.304 E-score
- AAATGTAC — higher, 0.364 E-score
- CAATGTAC — lower, 0.204 E-score
- TAATGTAA — higher, 0.357 E-score
- ACATGTAC — higher, 0.331 E-score
- AAATGTAG — lower, 0.286 E-score
- CAATGTAA — lower, -0.0287 E-score
- CCATGTAC — lower, 0.185 E-score
- AAATGTAT — lower, 0.27 E-score
- AAATGTAA — higher, 0.349 E-score
- GAATGTAA — lower, 0.173 E-score
- TAATTAGA — higher, 0.324 E-score
- CATAAAGC — lower, -0.119 E-score
- GTGCTAGA — lower, 0.197 E-score
- CTAGCAAC — lower, 0.222 E-score
- TGCGACAA — lower, -0.0569 E-score
- CGTGCAGC — lower, -0.0438 E-score
- GCTACGGA — lower, -0.0221 E-score
- CCCTAGCG — lower, -0.135 E-score
- CCACGCTC — lower, -0.0229 E-score
- ATAGGTTA — lower, 0.162 E-score
- AGATGTAT — lower, 0.264 E-score
- ATATGTAG — higher, 0.386 E-score
- ATATGTAC — higher, 0.309 E-score
- AGATGTAA — lower, 0.191 E-score
- AGATGTAG — higher, 0.331 E-score
- ATCTGTAC — lower, 0.0594 E-score
- ATCTGTAA — lower, 0.106 E-score
- ATCTGTAG — higher, 0.37 E-score
- ATATGTAA — lower, 0.28 E-score
- AAAAGTGG — lower, 0.0303 E-score
- GCTACATA — higher, 0.315 E-score
- GCTAGGCA — lower, -0.0675 E-score
- CAAGGGCC — lower, -0.186 E-score
- AAAATACT — higher, 0.371 E-score
- CAAATACC — lower, 0.114 E-score
- AAAATACA — higher, 0.32 E-score
- AAAATACG — lower, 0.266 E-score
- AAAATACC — higher, 0.357 E-score
- GAAATACC — lower, 0.289 E-score
- AAGTAAGG — lower, 0.0741 E-score
- AGAGTTTC — lower, -0.0267 E-score
- GTCGGTTA — lower, 0.00256 E-score
- AAAGTTTG — lower, -0.0186 E-score
- AGAACGCC — lower, 0.0453 E-score
- AGGTCCTC — lower, -0.0779 E-score
- ACTCCTTA — lower, 0.00627 E-score
- AAAACCAA — lower, 0.0758 E-score
- AGTGATGA — lower, 0.024 E-score
- CGTAGTAG — lower, 0.223 E-score
- ATTAGTAG — higher, 0.319 E-score
- GGTAGTAC — lower, 0.268 E-score
- AGAAGTAT — lower, 0.292 E-score
- AGTAGTAT — higher, 0.368 E-score
- CGTAGTAC — lower, 0.186 E-score
- AGTAGTAG — higher, 0.385 E-score
- AGTAGTAC — higher, 0.356 E-score
- AGCAGTAT — lower, 0.0236 E-score
- GTTGGCTA — lower, 0.0528 E-score
- CACAGGTA — lower, -0.0357 E-score
- CTCAATAA — lower, 0.215 E-score
- CATATTAC — lower, 0.22 E-score
- GATATTTA — higher, 0.328 E-score
- GATATTAC — higher, 0.328 E-score
- AGTATTTA — higher, 0.301 E-score
- AATATTAC — lower, 0.284 E-score
- GATATTAA — higher, 0.379 E-score
- CATATTAA — lower, 0.194 E-score
- GGTATTTA — higher, 0.342 E-score
- CATATTTA — lower, 0.282 E-score
- AATATTAA — lower, 0.285 E-score
- CGTATTTA — higher, 0.318 E-score
- AATATTTA — higher, 0.311 E-score
- CTGCAGGC — lower, -0.199 E-score
- ACCACTCG — lower, -0.181 E-score
- ACATCATG — lower, -0.155 E-score
- GCTCGACA — lower, -0.145 E-score
- CCCATTAC — lower, -0.0975 E-score
- GCTAACAC — lower, -0.0971 E-score
- TGCCTGAA — lower, -0.0885 E-score
- CGAGTCCG — lower, -0.192 E-score
- TATATTAA — higher, 0.387 E-score
- TATATTGA — lower, 0.288 E-score
- TGTATTAA — lower, 0.294 E-score
- CAACGAAA — lower, 0.00998 E-score
- AATTCACG — lower, 0.127 E-score
- CGCTTTGA — lower, -0.0415 E-score
- AGTACTTG — lower, 0.296 E-score
- AGTACTTA — higher, 0.355 E-score
- GGTACTAA — lower, 0.249 E-score
- TGTACTAA — lower, 0.191 E-score
- TCTACTCA — lower, 0.188 E-score
- GCTACTAA — lower, 0.229 E-score
- ACTACTTC — lower, 0.226 E-score
- TCTACTAA — higher, 0.342 E-score
- ACTACTTA — higher, 0.415 E-score
- ACTACTAA — higher, 0.379 E-score
- CGTACTTA — lower, 0.23 E-score
- ACTACTGA — lower, 0.269 E-score
- CGTCCCAA — lower, -0.181 E-score
- CATTATGA — lower, 0.0691 E-score
- TCCACTCA — lower, -0.127 E-score
- AGCCAATG — lower, -0.162 E-score
- CGCAGAAG — lower, -0.171 E-score
- TCAATTAA — lower, 0.161 E-score
- CTAATTCC — lower, 0.159 E-score
- CCAATTAC — lower, 0.0758 E-score
- GAATTTAA — lower, 0.124 E-score
- TAATTTAA — higher, 0.396 E-score
- CTAATTAC — higher, 0.382 E-score
- AAATTTAA — higher, 0.299 E-score
- CTAATTAA — lower, 0.275 E-score
- ATAATTAG — higher, 0.354 E-score
- ATAATTAT — lower, 0.137 E-score
- TTAATTAA — higher, 0.346 E-score
- GTCCTAGA — lower, -0.199 E-score
- AATGTCGC — lower, 0.0115 E-score
- CTAGCTAG — lower, 0.294 E-score
- ATCTTAGG — lower, -0.016 E-score
- CGGCGGTA — lower, 0.123 E-score
- CCAGGTCA — lower, -0.0861 E-score
- CGAATTAG — lower, 0.279 E-score
- GTAATTAC — higher, 0.43 E-score
- GCAATTAC — lower, 0.13 E-score
- CCAATTAG — lower, -0.111 E-score
- ATAATTAC — higher, 0.332 E-score
- ATAATTGC — lower, 0.26 E-score
- AGAATTAC — lower, 0.217 E-score
- GTAATTAA — lower, 0.213 E-score
- CTAATTAG — higher, 0.362 E-score
- ATGAATTC — lower, 0.0443 E-score
- CGCTTAGA — lower, -0.0215 E-score
- GATATCGA — lower, 0.223 E-score
- GAACGACC — lower, -0.143 E-score
- CGTTCTAG — lower, 0.22 E-score
- CTTTGTCC — lower, -0.101 E-score
